From the supplement of paper PMC6763611 come the findings set out here.

A value given as a limit tells only on which side of the number the result lay.

In the assay the test system is Plasmodium falciparum NF54. In words: growth inhibition relative to untreated control; higher = more inhibition. The settings on record: 72 h. The method, boiled down: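 P. falciparum NF54 ring stages (1% hematocrit, 1% parasitemia, 100 μL/well in 96-well half-area dark plates) were exposed for 72 h at 37 °C to single 5 μM or 1 μM doses of Pathogen Box compounds. The medium was minimal RPMI or minimal RPMI plus chorismate end-products (2.2 μM folate, 7.3 μM pABA, 7.3 μM pHBA, 111 μM tyrosine, 90 μM phenylalanine, tryptophan). Growth inhibition was read by SYBR Green, normalised to untreated controls, with uninfected erythrocytes as background.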

The mark [1] stands for this setting: 1 µM, MM + chorismate end-products (CM screening medium).
Setting [2] is: 5 µM, MM + chorismate end-products (CM screening medium).

On to `O=C(NCCN1CCCC1)c1cc(NCCCCN2CCC(F)(F)CC2)nc2ccc(Cl)cc12`, for which the growth inhibition under setting [1] amounted to 100%; the growth inhibition (1 µM, minimal medium (MM)) came out at 98.4%; the growth inhibition under setting [2] was 90.7%; the growth inhibition (5 µM, minimal medium (MM)) came to 96.9%.

Turning to `CC(C)n1ncc2c(C(=O)NCC(c3cccs3)N3CCOCC3)cc(-c3ccccc3)nc21` (stereo unspecified), the growth inhibition was found to be 10% under setting [1]; 9.61% (1 µM, minimal medium (MM)); 42.4% under setting [2]; 14.2% (5 µM, minimal medium (MM)).

On to `Cc1ccccc1C(=O)N1N=C(Nc2ccccc2)SC1(C)C`, for which the growth inhibition reads like this: under setting [1], 49.8%; (1 µM, minimal medium (MM)) 9.58%; under setting [2], < 0%; (5 µM, minimal medium (MM)) 5.01%.

Consider `O=C1Nc2ccc(Br)cc2C12NCCc1c2[nH]c2ccccc12` (stereo unspecified), for which the growth inhibition reads like this: under setting [1], 97.4%; (1 µM, minimal medium (MM)) 94.7%; under setting [2], 95.9%; (5 µM, minimal medium (MM)) 87.5%.

For the molecule `c1ccc(Oc2ccc(-c3cc(N4CCNCC4)[nH]n3)cc2)cc1`, the growth inhibition was 32.1% under setting [1]; 29.2% (1 µM, minimal medium (MM)); 40.3% under setting [2]; 34.4% (5 µM, minimal medium (MM)).

In the case of `Cc1cc(Cl)ccc1NC(=O)CCc1ccc(S(=O)(=O)NCC(C)C)cc1`, the growth inhibition is 23% under setting [1]; < 0% (1 µM, minimal medium (MM)); 6.82% under setting [2]; < 0% (5 µM, minimal medium (MM)).

Take `FC(F)(F)c1cnc(Sc2nnc(-c3ccncc3)o2)c(Cl)c1`: the growth inhibition was 53% under setting [1]; 61.3% (1 µM, minimal medium (MM)); 64% under setting [2]; < 0% (5 µM, minimal medium (MM)).

Regarding `Cn1c(=O)c2c(S(C)(=O)=O)snc2n(C)c1=O`, the growth inhibition was 23.6% under setting [1]; 5.49% (1 µM, minimal medium (MM)); 37.3% under setting [2]; 23.5% (5 µM, minimal medium (MM)).

`Cc1ccc(NC(=O)c2nc[nH]c2C(=O)Nc2nc3ccccc3[nH]2)c(C)c1`: the growth inhibition was 31% under setting [1]; 49.8% (1 µM, minimal medium (MM)); 26.8% under setting [2]; 80.9% (5 µM, minimal medium (MM)).

Turning to `COc1cccc(-n2nnnc2S(C)(=O)=O)c1`, the growth inhibition under setting [1] was 19.7%; the growth inhibition (1 µM, minimal medium (MM)) is 29.5%; the growth inhibition under setting [2] is 35%; the growth inhibition (5 µM, minimal medium (MM)) was 8.78%.

With `CCc1nc2ccc(Cl)cn2c1C(=O)NCc1ccc(N2CCC(c3ccc(OC(F)(F)F)cc3)CC2)cc1`, the growth inhibition under setting [1] was < 0%; the growth inhibition (1 µM, minimal medium (MM)) was < 0%; the growth inhibition under setting [2] worked out at 91%; the growth inhibition (5 µM, minimal medium (MM)) was 71.4%.

With `O=C(NCc1ccoc1)N1CCN(Cc2ccc3c(c2)OCO3)CC1`, the growth inhibition is, setting by setting: under setting [1], < 0%; (1 µM, minimal medium (MM)) 6.98%; under setting [2], < 0%; (5 µM, minimal medium (MM)) < 0%.

Consider `Cc1cc(Nc2ccc(C(F)(F)F)cc2)n2ccnc2n1`, for which the growth inhibition runs as follows: under setting [1], 97.2%; (1 µM, minimal medium (MM)) 94.6%; under setting [2], 97.3%; (5 µM, minimal medium (MM)) 94.4%.

On to `Cc1ccc2nc(C)c(-c3ccn(Cc4ccccc4)n3)n2c1`, for which the growth inhibition by setting is: under setting [1], 43%; (1 µM, minimal medium (MM)) 33.9%; under setting [2], 36.8%; (5 µM, minimal medium (MM)) < 0%.

Turning to `CO[C@H]1/C=C\O[C@@]2(C)Oc3c(C)c(O)c4c(O)c(/c(=C/NN5CCN(C)CC5)c(O)c4c3C2=O)=N\C(=O)/C(C)=C\C=C/[C@H](C)[C@H](O)[C@@H](C)[C@@H](O)[C@@H](C)[C@H](OC(C)=O)[C@@H]1C`, the growth inhibition runs as follows: under setting [1], 35.5%; (1 µM, minimal medium (MM)) 38.2%; under setting [2], > 100%; (5 µM, minimal medium (MM)) 97.2%.

With `COc1cccc(OC)c1C(=O)Nc1ccc(Cl)c(-c2nc3ccccc3s2)c1`, the growth inhibition under setting [1] amounted to 20.8%; the growth inhibition (1 µM, minimal medium (MM)) was < 0%; the growth inhibition under setting [2] came to 22.9%; the growth inhibition (5 µM, minimal medium (MM)) worked out at 29.8%.

With `Brc1cncc(-c2cc(NCCCn3ccnc3)nc(-c3ccccc3)n2)c1`, the growth inhibition is, setting by setting: under setting [1], > 100%; (1 µM, minimal medium (MM)) 39.8%; under setting [2], 91.2%; (5 µM, minimal medium (MM)) 90.1%.

On to `COc1cc(-c2cc(-c3ccc(S(C)(=O)=O)cc3)cnc2N)ccc1O`, for which the growth inhibition is > 100% under setting [1]; > 100% (1 µM, minimal medium (MM)); 96.8% under setting [2]; 96% (5 µM, minimal medium (MM)).

With `O[C@@H](c1cc(C(F)(F)F)nc2c(C(F)(F)F)cccc12)[C@H]1CCCCN1`, the growth inhibition was 94.5% under setting [1]; 94.9% (1 µM, minimal medium (MM)); 91.5% under setting [2]; 85.5% (5 µM, minimal medium (MM)).

For `N=C(N)Nc1ccc(-c2ccc(-c3ccc(N=C(N)N)c(Cl)c3)o2)cc1Cl`, the growth inhibition was 73.6% under setting [1]; > 100% (1 µM, minimal medium (MM)); 97.4% under setting [2]; 88.2% (5 µM, minimal medium (MM)).

Consider `CCOC(=O)c1cc(-c2csc(Nc3c(C)cc(C)cc3C)n2)on1`, for which the growth inhibition by setting is: under setting [1], 12.2%; (1 µM, minimal medium (MM)) 20.5%; under setting [2], 34.3%; (5 µM, minimal medium (MM)) < 0%.

With `CC(C)(C)n1nc(Cc2cccc3ccccc23)c2c(N)ncnc21`, the growth inhibition under setting [1] is < 0%; the growth inhibition (1 µM, minimal medium (MM)) was 18.3%; the growth inhibition under setting [2] was found to be 39.5%; the growth inhibition (5 µM, minimal medium (MM)) was found to be 29.5%.

For the molecule `COc1ccc2nccc(NC(=O)C3CCN(CCc4ccc(Cl)cc4)CC3)c2n1`, the growth inhibition by setting is: under setting [1], 33.1%; (1 µM, minimal medium (MM)) 30.5%; under setting [2], 42.1%; (5 µM, minimal medium (MM)) 42.2%.

For `CCc1cc(=O)n(C)c(SC(C)C(=O)Nc2ccc(F)cc2)n1` (stereo unspecified), the growth inhibition reads like this: under setting [1], < 0%; (1 µM, minimal medium (MM)) 2.62%; under setting [2], 96.9%; (5 µM, minimal medium (MM)) 94.5%.

For `FC(F)(F)c1ccc(N(c2cccnc2)C2CCN(c3ccc(C(F)(F)F)cn3)CC2)cc1`, the growth inhibition by setting is: under setting [1], 60.2%; (1 µM, minimal medium (MM)) 38.4%; under setting [2], 93.8%; (5 µM, minimal medium (MM)) 90.5%.

`Nc1nc(N)c2c3c(sc2n1)CN(Cc1ccccc1)CC3`: the growth inhibition reads like this: under setting [1], 55.2%; (1 µM, minimal medium (MM)) 96.8%; under setting [2], 60.8%; (5 µM, minimal medium (MM)) 91.9%.

`CCCn1c(CNc2ccccc2O)nc2ccccc21`: the growth inhibition is, setting by setting: under setting [1], 11.5%; (1 µM, minimal medium (MM)) 22.8%; under setting [2], 12.5%; (5 µM, minimal medium (MM)) < 0%.

In the case of `Nc1nc2cc(-c3cncc(Oc4ccc(F)cc4)c3)ccc2[nH]1`, the growth inhibition by setting is: under setting [1], 76.1%; (1 µM, minimal medium (MM)) 67.8%; under setting [2], 94.9%; (5 µM, minimal medium (MM)) 95.6%.

Take `CC1CCCN(C(=O)C(C)Nc2cc(Cl)ccc2N2CCOCC2)C1` (stereo unspecified): the growth inhibition is, setting by setting: under setting [1], 90.5%; (1 µM, minimal medium (MM)) 94.3%; under setting [2], 91%; (5 µM, minimal medium (MM)) 94.9%.
